From PubChem BioAssay AID2685 (National Center for Advancing Translational Sciences (NCATS), 2010) come the findings set out here.

The whole screen tested about 320,000 compounds, of which about 2,100 (0.66%) were called active. Not shown: some 53% with an inconclusive outcome. Calls come from the whole dose curve; as a rule, active = well fitted inhibition curve with a large enough effect in the signal ratio, with a control signal flat (not every such curve was filed as active); inconclusive = small, poorly fitted or top-dose-only effect, or effect the other way, or a change in a side signal; inactive = flat fitted curve, though single readings scatter; the % refers to the signal ratio. For the sample, actives were picked, then their nearest neighbours and some compounds at random.
Potency is the fitted concentration of half-maximal effect.

This experiment in a line: qHTS Assay for Lipid Storage Modulators in Drosophila S3 Cells.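 For cell number change: cells counted by Cell Tracker Red CMTPX staining in the red channel.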 For lipid storage change, negative = inhibition: % is set by controls: 0 for no effect and ±100 for the full control effect. The note with it: BODIPY lipid droplet fluorescence, 18-24 h, cells fed with added oleic acid; cell number change: measured here: cell count max response; series mostly up to 46.1 µM; lipid storage change, negative = inhibition: at the top concentration. The method, boiled down:
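Drosophila S3 cells got compounds at several concentrations plus oleic acid (400 uM solution). Laser-scanning cytometry with 488 nm excitation read lipid droplets at 500-530 nm and cells at 575-640 nm. Percent activity was relative to 20 uM Triacsin C.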
A general note: qHTS replaces the single test concentration by a dilution series.
Regarding `Cc1oc(/N=C/c2ccccc2)c(C#N)c1C`, the “lipid storage change, negative = inhibition” value is 9.49% (inactive) and the cell number change was determined as 0.993%. Take `O=C(CCCCCNC(=O)c1ccccc1)N/N=C/c1ccc(O)cc1O`: the “lipid storage change, negative = inhibition” value was -5.27% (inactive) and the cell number change was 1.3%.

Turning to `COC(=O)CCn1[nH]c(=O)c2ccccc2c1=O`, the “lipid storage change, negative = inhibition” value was 19.6% (inactive) and the cell number change was -3.6%. As to `O=C1Nc2cc(C(=O)NCCCN3CCCC3)ccc2S/C1=C\c1ccccc1`, the compound was classed as inactive and the cell number change came out at -4.94%. With `O=C(O)Cc1sc(Nc2cccc3ccccc23)nc1-c1ccccc1`, the Potency is 0.092 µM (active) and the cell number change is 25.4%. As for `Cn1c(SCC(N)=O)nnc1-c1ccc(C(C)(C)C)cc1`, the compound was called inactive and the cell number change was -9.51%. As for `CN(C)CCCNc1oc(-c2cccc(Cl)c2)nc1C#N`, the Potency was 23.1 µM (active) and the cell number change amounted to 5.97%. As for `CN(Cc1cccc(Cl)c1)C(=O)C1CSC2(C)CCC(=O)N12` (configuration not stated), the “lipid storage change, negative = inhibition” value was -14.7% (inactive) and the cell number change was 2.85%.

Take `CC(OC(=O)C1CC(=O)N(Cc2ccco2)C1)C(=O)Nc1ccc(F)cc1Cl` (configuration not stated): the “lipid storage change, negative = inhibition” value was -1.45% (inactive) and the cell number change turned out to be -0.141%. Taken in the same sequence, the figures for `COc1cccc(/C=C/C(=O)N2CCN(c3ccccn3)CC2)c1` were 9.27% (inactive) and -5.2%. Taken in the same sequence, the figures for `O=C(CN1CCN(S(=O)(=O)c2ccc3ccccc3c2)CC1)Nc1ccc(N2CCOCC2)cc1` were 4.39% (inactive) and -8.53%. As for `CC[N+]1=C(C)C(C)(C)c2cc(C)ccc21`, the Potency was 0.231 µM (active) and the cell number change is -16.1%. Consider `O=C(COc1ccc2c3c(c(=O)oc2c1)CCC3)N1CCN(c2ccccc2)CC1`, for which the “lipid storage change, negative = inhibition” value is 74.1% (inactive) and the cell number change was 28.4%. On to `COc1ccc(NC(=O)CCN2CCCCCC2)cc1`, for which the “lipid storage change, negative = inhibition” value was -1.99% (inactive) and the cell number change came out at -0.671%. For the compound `C[n+]1ccc(/C=C/c2c[nH]c3ccccc23)cc1`, the Potency was 4.11 µM (active) and the cell number change is 5.59%.

Turning to `Cc1c(OCC(=O)NCCCN2CCCC2=O)ccc2c3c(c(=O)oc12)CCCC3`, the Potency was 8.2 µM (active) and the cell number change is -7.37%. Consider `O=C(Nc1ccccc1C(=O)O)c1ccc(Cl)c(S(=O)(=O)N2CCOCC2)c1`, for which the “lipid storage change, negative = inhibition” value was -15.9% (inactive) and the cell number change was -21%. The matching figures for `O=C(NN1CCOCC1)c1cccc(Cl)c1`: -1.82% (inactive) and 14.2%. `COc1ccccc1-n1c(SCC(=O)N2CCOCC2)nc(O)c(Cc2ccccc2)c1=O`: the Potency was 13 µM (active) and the cell number change is -8.86%. Consider `CN(C(=O)COc1ccccc1)C1CCS(=O)(=O)C1` (configuration not stated), for which the “lipid storage change, negative = inhibition” value is -9.62% (inactive) and the cell number change turned out to be -15.6%. With `COc1ccc(NC(=O)c2cccc(N3C(=O)C4C5C=CC(C6CC56)C4C3=O)c2)c(OC)c1` (configuration not stated), the Potency was 5.17 µM (active). For the compound `Cn1cccc1C(=O)NC(=O)COC(=O)CC12CC3CC(CC(Br)(C3)C1)C2`, the Potency was 7.31 µM (active) and the cell number change worked out at 2.25%. Regarding `CC1CCN(c2ccc(NC(=O)c3cccnc3)cc2)CC1`, the Potency is 20.6 µM (active) and the cell number change is -20.1%. Turning to `CCc1nn(CC(=O)NCCCN(CC)c2cccc(C)c2)c(=O)c2cc3occc3n12`, the “lipid storage change, negative = inhibition” value was 8.48% (inactive) and the cell number change was -11.1%.

For `O=[N+]([O-])c1cnc2ccccc2c1`, the “lipid storage change, negative = inhibition” value was 2.15% (inactive) and the cell number change worked out at 16.2%. Regarding `O=S(=O)(NC1CCCC1)c1ccc(S(=O)(=O)NC2CCCC2)cc1`, the “lipid storage change, negative = inhibition” value was 11.9% (inactive) and the cell number change turned out to be 5.07%. `Cc1c(Br)cc(C(=O)NC2CCCCC2)c(C)c1C`: the “lipid storage change, negative = inhibition” value is -4.38% (inactive) and the cell number change turned out to be -1.86%. On to `Cc1[nH]c2ccccc2c1C(=O)C(=O)N1CCN(c2ccccc2)CC1`, for which the “lipid storage change, negative = inhibition” value is -1.16% (inactive) and the cell number change came out at 8.19%. Regarding `CC(=O)NN1C(=O)c2ccccc2NC1c1cccc([N+](=O)[O-])c1` (configuration not stated), the “lipid storage change, negative = inhibition” value was 0.744% (inactive) and the cell number change amounted to -1.27%.

In the case of `Cc1ccc(/C=C/S(=O)(=O)NCC(=O)OCC(=O)N2CC(=O)Nc3ccccc32)cc1`, the call was inactive and the cell number change was 5.37%.

As to `Cc1cc(C)nc(SCc2cn3c(C)cccc3n2)n1`, the “lipid storage change, negative = inhibition” value was 22.7% (inactive) and the cell number change is 13.2%. Regarding `O=C(c1ccccc1)N1CCN=C1SCc1ccc([N+](=O)[O-])cc1`, the “lipid storage change, negative = inhibition” value is 0.791% (inactive) and the cell number change was 12%. As for `CCn1c(CCNC(=O)c2ccc(C)cc2)n[nH]c1=S`, the compound was classed as inactive and the cell number change stood at 22.9%. Turning to `O=C(c1ccccn1)N(CC1CCCO1)C1(C(=O)NC2CCCCC2)CCCCC1` (configuration not stated), the call was inactive and the cell number change was -0.121%. With `CCOCCCNC(=O)Cn1cc2c(n1)CCCC2`, the “lipid storage change, negative = inhibition” value is -2.58% (inactive) and the cell number change came out at 13.2%.

On to `Cn1cc(/C=C/c2cc[n+](C)cc2)c2cc(F)ccc21`, for which the Potency was 25.9 µM (active) and the cell number change was 5.37%.

As to `O=[N+]([O-])c1ccc(S(=O)(=O)NCCc2ccncc2)cc1`, the “lipid storage change, negative = inhibition” value was 11.3% (inactive) and the cell number change was 17.1%. With `CC(C)c1ccc(C(O)P(=O)(OCc2ccccc2)c2ccc(N(C)C)cc2)cc1` (configuration not stated), the “lipid storage change, negative = inhibition” value is -15.1% (inactive) and the cell number change is 1.68%. Taken in the same sequence, the figures for `COc1cccc(NC(=O)C2CC(=O)n3cnnc3S2)c1` (configuration not stated) were -20.3% (inactive) and -29%.

On to `COc1ccc(/C=C2\SC(=S)N(CCCC(=O)N3CCCCC3CCO)C2=O)cc1` (configuration not stated), for which the result was inactive and the cell number change was -3.77%. For `COc1ccc(C2CC(c3ccc(OC)cc3OC(C)=O)=NN2C(=O)c2ccccc2)cc1` (configuration not stated), the call was inactive and the cell number change is -16.6%. Consider `COC(=O)C1=C(C)NC(=O)/C1=C\c1ccc2c(c1)OCO2`, for which the “lipid storage change, negative = inhibition” value is -12% (inactive) and the cell number change was -20.5%. On to `Cc1cc(NC(=O)CCC(=O)N(CC(=O)NCC2CCCO2)c2ccccc2C)no1` (configuration not stated), for which the “lipid storage change, negative = inhibition” value is 6.36% (inactive) and the cell number change was found to be 5.33%. For the compound `CC(C)CCNC(=O)CN(Cc1ccco1)C(=O)c1snc(C(N)=O)c1N`, the “lipid storage change, negative = inhibition” value was 7.91% (inactive) and the cell number change was 8.95%.
